38 compounds from PubChem BioAssay AID720650 (Broad Institute, 2013) can be followed below.

The structures appear in SMILES notation. Active and inactive are the calls of the source. How the calls were made is not given here.

A short description of this assay: C difficile toxins, biochemical counterscreen, UDPG substrate absence, confirmatory dose response (AID 720650). Conditions: series mostly up to 19.5 µM. (Counterscreens check selectivity or assay interference.)
As to `CCOC(=O)c1nnn(-c2nonc2N)c1-c1ccc(F)cc1`, the AC50 entry was “inactive”.

In the case of `CN1C(=O)c2cc(NC(=O)c3cccc(F)c3)ccc2OC[C@H]2O[C@H](CC(=O)NCC3CCCCC3)CC[C@@H]21`, the AC50 entry was “inactive”.

On to `Oc1ccc(-c2nccs2)cc1`, for which the AC50 is 10.2 µM (active).

Consider `CC1(C)CCC/C(=C\c2ccccc2)C1=O`, for which the AC50 result is “inactive”.

Take `Oc1ccc(CCc2ccccn2)cc1`: the AC50 was 11.6 µM (active).

Regarding `COc1ccc(C(=O)OCC(=O)Nc2ccc3[nH]c(=O)[nH]c3c2)c(OC)c1OC`, the AC50 entry was “inactive”.

Regarding `Cc1c(-n2c(O)c(C3=c4ccccc4=NC3=O)sc2=S)c(=O)n(-c2ccccc2)n1C`, the AC50 result was “inactive”.

Turning to `CCN(CC)CCNC(=O)C1CCN(S(=O)(=O)c2c(C)noc2/C=C/c2ccccc2F)CC1`, the AC50 result was “inactive”.

With `COCC(=O)N1CC[C@@H]2[C@H]1c1cc(-c3ccc(F)cc3)ccc1N(C)[C@H]2CO`, the AC50 was 7.2 µM (active).

As for `CC(OC(=O)[C@@H](NC(=O)OCc1ccccc1)C(C)C)C(=O)Nc1ccc(N2CCOCC2)cc1` (stereo partly drawn), the AC50 result was “inactive”.

`CCCC(=O)Nc1sc2c(c1C(=O)Nc1ccccn1)CCCC2`: the AC50 entry is “inactive”.

On to `CC(Oc1ccc(Cl)cc1Cl)C(=O)Nc1ccc(O)cc1` (stereo not drawn), for which the AC50 was 12.9 µM (active).

In the case of `CCOC(=O)c1cccc(NC(=O)CCNS(=O)(=O)c2cccc3nonc23)c1`, the AC50 result was “inactive”.

For `O=C(O)c1cc(S(=O)(=O)Nc2ccc3cn[nH]c3c2)ccc1Cl`, the AC50 result was “inactive”.

For the compound `CCOC(=O)C1=C(C)Nc2nnnn2C1c1ccc(OC)c(Br)c1` (stereo not drawn), the AC50 is > 39 µM (inactive).

On to `O=C(CNC(=O)c1ccccc1Br)N/N=C/c1ccc(O)cc1`, for which the AC50 was 15.7 µM (active).

`Cc1ccn(CCC(=O)NC2CC(C)(C)Cc3c2cnn3-c2ccccc2C)n1` (stereo not drawn): the AC50 entry was “inactive”.

For `CCN(CCN(C)C)C(=O)C1CCN(S(=O)(=O)c2c(C)noc2/C=C/c2ccccc2F)CC1`, the AC50 entry was “inactive”.

As for `COc1ccc(CNCCc2ccc3c(c2)OCO3)cc1Br`, the AC50 result is “inactive”.

As to `COc1cc(NC(=O)CCc2nnc3ccc(N4CCC(C)CC4)nn23)cc(OC)c1`, the AC50 result was “inactive”.

With `CC(=O)Nc1ccc(NC(=O)Cc2ccc(S(=O)(=O)N3CCCCC3)cc2)cc1`, the AC50 entry was “inactive”.

With `O=C(NCc1ccccc1)C1Cc2c(-c3cccc(F)c3)ccnc2O1` (stereo not drawn), the AC50 result is “inactive”.

With `Cn1cnnc1SCC(=O)NC1CCCCC1`, the AC50 entry is “inactive”.

Consider `COc1ccc(/C=N/N=C2/NC(=O)C(CC(=O)NC(N)=O)S2)cc1` (stereo not drawn), for which the AC50 result is “inactive”.

Regarding `CC(N)C(=O)NC(C(=O)N1CCCC1C(=O)NC(c1ccccc1)c1ccccc1)C(C)C` (stereo not drawn), the AC50 entry is “inactive”.

Turning to `C=CCn1c(SCC(=O)N2CC(=O)Nc3ccccc32)nc2scc(-c3ccccc3)c2c1=O`, the AC50 entry is “inactive”.

Consider `CC[C@H](C)[C@H]1CNC(=S)N1CC1CCN(CCCC2CCCC2)CC1`, for which the AC50 result is “inactive”.

With `O=C(N/N=C/c1cccc([N+](=O)[O-])c1)c1ccc(Br)cc1`, the AC50 entry is “inactive”.

On to `O=c1[nH]c(/C=C\c2ccc(O)c(Cl)c2)nc(O)c1[N+](=O)[O-]`, for which the AC50 is 20 µM (active).

For `O=C(Nc1ccc2c(c1)OCCO2)c1cc2ccccc2o1`, the AC50 was > 39 µM (inactive).

`COc1ccc(C2=NS(=O)(=O)N(C)C(C(=O)NCc3ccc(F)cc3)=C2)cc1OC`: the AC50 result is “inactive”.

With `COc1ccc(/C=C\c2onc(C)c2S(=O)(=O)N2CCC(C(=O)NCCC(C)C)CC2)cc1`, the AC50 entry is “inactive”.

As for `Nc1ncnc2[nH]c(=S)[nH]c12`, the AC50 is > 39 µM (inactive).

As to `CCCN1CCN(C(=O)C2CCN(S(=O)(=O)c3c(C)noc3/C=C/c3ccc(C)cc3)CC2)CC1`, the AC50 entry was “inactive”.

As for `COc1ccc(OCc2cc(-c3ccc(Cl)cc3)no2)cc1`, the AC50 entry was “inactive”.

In the case of `COc1ccc(C(=O)/C=C/c2ccc(O)cc2)c2c1CC(O)C(C)(C)O2` (stereo not drawn), the AC50 result is “inactive”.

For `CCC(=O)c1cn(CC(=O)Nc2cccc(C)c2C)c2ccccc12`, the AC50 entry was “inactive”.

Turning to `COc1ccc(Cl)cc1NC(=O)CN(C)C(=O)c1cc2c(s1)CCCC2`, the AC50 result is “inactive”.

One may read the AC50 as the concentration giving half of the maximal activity seen.
